For assay [1], the target named is Tyrosyl-DNA phosphodiesterase 1 (Homo sapiens) (UniProt Q9NUW8). Briefly: Confirmation Assay for Inhibitors of Tyrosyl-DNA Phosphodiesterase (TDP1) (AID 489007). Also: potency is read from the fitted curve at half-maximal effect; nearly all actives have a fitted effect of over 40% in size. The conditions noted are these: recombinant human TDP1 enzymatic activity, dose-response. An outline of the steps:
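Loss of AlphaScreen signal reports Tdp1 cleavage of a dual-labelled DNA substrate. Conditions: 1 nM E. coli-derived enzyme, 15 nM substrate, 15 min compound preincubation, 5 min reaction, 10 min bead incubation, all at room temperature.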

Assay [2] deals with ATP-dependent 6-phosphofructokinase (Trypanosoma brucei brucei) (UniProt O15648). Briefly: qHTS Assay to Find Inhibitors of T. brucei phosphofructokinase: hit validation (AID 492961).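 Also: luminescence reports ADP formed as PFK phosphorylates fructose-6-phosphate with ATP; % is scaled to controls: 0 for no effect and ±100 for the full control effect.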 Conditions: T. brucei PFK, ADP-Glo luminescence; series mostly up to 51.4 µM. The gist of the method:
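Measures ADP output of PFK (1.25 nM) at 0.1 mM ATP, 0.5 mM F6P, pH 8.0 TEA buffer with 5 mM MgCl2. No-enzyme wells define full inhibition; uninhibited enzyme wells define zero.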
For orientation: qHTS replaces the single test concentration by a dilution series.

Assay [3] is described as follows: qHTS profiling for inhibitors of Plasmodium falciparum proliferation (AID 504749).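 Also: 0% = DMSO vehicle and full inhibition = artemisinin control; nearly all actives have a fitted effect of over 60% in size.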 Conditions: P. falciparum in erythrocytes, SYBR Green DNA, 72 h, at 28.7 µM (top of the series). An outline of the steps:
(§1)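 In a 72 h erythrocytic culture (37 C, humidified, 5% CO2) at 2.5% hematocrit and 0.3% starting parasitemia, compounds were tested; SYBR Green I in detergent lysis buffer stained parasite DNA overnight.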

A further assay deals with 3D7. The assay is described as above. The conditions noted are these: P. falciparum in erythrocytes, SYBR Green DNA, 72 h; series mostly up to 28.7 µM. An outline of the steps:
as §1

For the next assay, the system named is 7G8. Described as above. Conditions: P. falciparum in erythrocytes, SYBR Green DNA, 72 h; series mostly up to 28.7 µM. An outline of the steps:
as §1

Another assay deals with AS120. The assay is described as above. Conditions: P. falciparum in erythrocytes, SYBR Green DNA, 72 h; series mostly up to 28.7 µM. The gist of the method:
as §1

The test system of the next assay is ATS189. Described as above. Conditions: P. falciparum in erythrocytes, SYBR Green DNA, 72 h; series mostly up to 28.7 µM. An outline of the steps:
as §1

A further assay has as its system CP185. The description is as above. Conditions: P. falciparum in erythrocytes, SYBR Green DNA, 72 h; series mostly up to 28.7 µM. An outline of the steps: as §1
The subject of the next assay is CP191. The assay is described as above. Conditions: P. falciparum in erythrocytes, SYBR Green DNA, 72 h; series mostly up to 28.7 µM. The gist of the method: as §1
The next assay has as its system CP192. The assay is described as above. Conditions: P. falciparum in erythrocytes, SYBR Green DNA, 72 h; series mostly up to 28.7 µM. An outline of the steps: as §1
A further assay deals with CP194. Described as above. Conditions: P. falciparum in erythrocytes, SYBR Green DNA, 72 h; series mostly up to 28.7 µM. An outline of the steps:
as §1

Another assay has as its system CP201. Described as above. Conditions: P. falciparum in erythrocytes, SYBR Green DNA, 72 h; series mostly up to 28.7 µM. The gist of the method: as §1
The next assay has as its system CP203. The description is as above. Conditions: P. falciparum in erythrocytes, SYBR Green DNA, 72 h; series mostly up to 28.7 µM. The gist of the method: as §1
A further assay has as its system CP247. Described as above. The conditions noted are these: P. falciparum in erythrocytes, SYBR Green DNA, 72 h; series mostly up to 28.7 µM. An outline of the steps:
as §1

The next assay concerns CP286. The description is as above. The conditions noted are these: P. falciparum in erythrocytes, SYBR Green DNA, 72 h; series mostly up to 28.7 µM. An outline of the steps: as §1
Another assay relates to CP291. The assay is described as above. Conditions: P. falciparum in erythrocytes, SYBR Green DNA, 72 h; series mostly up to 28.7 µM. The gist of the method:
as §1

For a further assay, the system named is CP305. The assay is described as above. Conditions: P. falciparum in erythrocytes, SYBR Green DNA, 72 h; series mostly up to 28.7 µM. An outline of the steps:
as §1

Another assay relates to HB3. The assay is described as above. The conditions noted are these: P. falciparum in erythrocytes, SYBR Green DNA, 72 h; series mostly up to 28.7 µM. An outline of the steps:
as §1

In a further assay the test system is P94_40. The assay is described as above. Conditions: P. falciparum in erythrocytes, SYBR Green DNA, 72 h; series mostly up to 28.7 µM. An outline of the steps:
as §1

The subject of another assay is PC49. Described as above. Conditions: P. falciparum in erythrocytes, SYBR Green DNA, 72 h; series mostly up to 28.7 µM. An outline of the steps: as §1

Results filed as inconclusive are left out. Values without a mark were called inactive. Active and inactive are the calls of the source. Calls follow the shape of the dose curve; as a rule, active = well fitted curve in the direction sought with a large enough effect; inconclusive = small, poorly fitted or top-dose-only effect, or another doubt; inactive = no such curve, though single readings can be large; an effect the other way counts as inactive or inconclusive.

Sequence of Tyrosyl-DNA phosphodiesterase 1 (Homo sapiens) (Q9NUW8 whole entry, looked up): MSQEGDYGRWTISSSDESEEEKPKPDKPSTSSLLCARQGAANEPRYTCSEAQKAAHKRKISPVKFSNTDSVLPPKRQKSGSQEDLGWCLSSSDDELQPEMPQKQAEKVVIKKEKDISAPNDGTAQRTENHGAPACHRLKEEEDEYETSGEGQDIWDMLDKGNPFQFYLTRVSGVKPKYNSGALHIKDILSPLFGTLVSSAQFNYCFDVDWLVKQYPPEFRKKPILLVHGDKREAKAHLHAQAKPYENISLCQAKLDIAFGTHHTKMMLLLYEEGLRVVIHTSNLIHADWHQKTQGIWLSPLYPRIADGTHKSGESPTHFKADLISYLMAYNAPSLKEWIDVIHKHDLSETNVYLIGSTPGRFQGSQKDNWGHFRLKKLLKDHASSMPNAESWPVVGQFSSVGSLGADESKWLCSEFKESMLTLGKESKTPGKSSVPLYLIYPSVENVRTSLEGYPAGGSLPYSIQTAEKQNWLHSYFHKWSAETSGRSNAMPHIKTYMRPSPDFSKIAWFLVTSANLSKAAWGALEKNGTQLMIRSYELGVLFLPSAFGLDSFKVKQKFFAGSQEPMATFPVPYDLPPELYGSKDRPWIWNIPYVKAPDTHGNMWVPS
Sequence of ATP-dependent 6-phosphofructokinase (Trypanosoma brucei brucei) (O15648 whole entry, looked up): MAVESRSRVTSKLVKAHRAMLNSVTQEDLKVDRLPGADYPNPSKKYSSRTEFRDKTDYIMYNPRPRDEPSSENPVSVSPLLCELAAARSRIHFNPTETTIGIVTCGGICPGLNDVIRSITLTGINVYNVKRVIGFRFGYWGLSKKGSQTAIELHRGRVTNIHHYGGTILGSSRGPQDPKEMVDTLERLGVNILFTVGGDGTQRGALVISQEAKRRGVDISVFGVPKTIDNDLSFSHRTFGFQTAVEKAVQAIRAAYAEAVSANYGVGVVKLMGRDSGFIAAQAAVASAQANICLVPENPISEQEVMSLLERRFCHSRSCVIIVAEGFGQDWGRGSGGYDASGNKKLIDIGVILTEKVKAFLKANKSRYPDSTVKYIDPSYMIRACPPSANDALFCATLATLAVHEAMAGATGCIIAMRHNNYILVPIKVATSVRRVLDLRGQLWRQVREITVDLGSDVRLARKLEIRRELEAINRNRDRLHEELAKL

Take `Cn1nnnc1SCC(=O)Nc1ccccn1`: the Potency in assay [1] was 7.08 µM (active).

Take `N#CC(C#N)=Cc1cccn1-c1ccc(C(=O)O)cc1`: the Potency in assay [1] is 3.98 µM (active).

On to `O=C(CSc1nc2ccccc2[nH]1)NC1CCCC1`, for which the Potency in assay [1] is 14.1 µM (active).

`O=C1CN(C(=O)/C=C/c2ccco2)c2ccccc2N1`: the Potency in assay [1] is 44.7 µM (active).

For the molecule `CO/N=C(/C(=O)N[C@H]1C(=O)N2C(C(=O)O)=C(COC(C)=O)CSC12)c1csc(N)n1` (stereo partly specified), in assay [1], the Potency is 8.91 µM (active).

For `C[C@@H]1C(SC2Cn3cnc[n+]3C2)=C(C(=O)[O-])N2C(=O)[C@H]([C@@H](C)O)[C@@H]12` (stereo partly specified), the Potency result (in assay [2]; in the assay with 3D7; with 7G8; in the assay with AS120; with ATS189; in the assay with CP185) was “inactive” throughout. Besides, the Potency entry in the assay with CP191, in the assay on CP192, with CP194, in the assay with CP201, in the assay with CP203 and in the assay with CP247 was “inactive” in each case. In addition, the Potency entry in the assay with CP286, with CP291, in the assay on CP305, in the assay on HB3, in the assay with P94_40 and in the assay on PC49 was “inactive” throughout. The activity, negative = inhibition in assay [3] (parasite line A) was 6.33%; in assay [3] (parasite line B), 11.1%.

Take `CC(=O)Nc1ccc2nc3c(=O)[nH]c(=O)[nH]c3nc2c1`: the Potency in assay [1] was 4.47 µM (active).

Regarding `CC12C=CC(=O)C=C1[C@@H](F)CC1C2C(O)CC2(C)C1CC[C@]2(O)C(=O)CO` (stereo partly specified), the Potency entry (in assay [2]; with 3D7; with 7G8; in the assay with AS120; in the assay with ATS189; in the assay with CP185) was “inactive” throughout. Besides, the Potency result in the assay with CP191, in the assay on CP192, in the assay with CP194, with CP201, in the assay with CP203 and in the assay with CP247 was “inactive” each time. The Potency entry in the assay with CP286, with CP291, in the assay on CP305, with HB3, in the assay with P94_40 and in the assay with PC49 was “inactive” each time. In addition, the activity, negative = inhibition in [3] (parasite line A) is 4.43%; in assay [3] (parasite line B), 5.63%.

Source of the values: PubChem BioAssay (NCATS).
